Values joined by “and” are separate entries in the source; they are usually repeats but may differ in a detail not shown here. Equal values may be shown once. Active and inactive are the calls of the source. The calls were made as follows: active = hit-call score of the fitted dose curve at least 0.9, where 1 is the maximum; inactive = score below 0.9.
These compounds were tested on Vascular cell adhesion molecule 1 (VCAM1), VCAM1 (gene 7412) (assay: BSK_hDFCGF_VCAM1: BioMAP Diversity Plus: hDFCGF Assay for Vascular cell adhesion molecule 1 (VCAM1) Biomarker Activity (AID 2283065;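 as to AC50: VCAM-1 protein level quantified by ELISA after 24 h chemical exposure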)). Details: primary human foreskin fibroblasts; actives raise or lower the signal.
How it was run: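 Human foreskin fibroblast primary cells, chemical exposure 24 h; VCAM-1 by ELISA; bidirectional fit, DMSO = negative control/baseline.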

| SMILES | outcome | AC50 |
| --- | --- | --- |
| O=C(Nc1ccccc1)Nc1ccnc(Cl)c1 | inactive | – |
| CCCCC(CC)COC(=O)c1ccccc1C(=O)OCC(CC)CCCC (configuration not stated) | inactive | – |
| O=C(O)COc1nc(Cl)c(Cl)cc1Cl | inactive | – |
| Cc1ccc(-c2c(Cl)nc(C#N)n2S(=O)(=O)N(C)C)cc1 | – | 4.39 µM (active) |
| Fc1ccc(Oc2ccnc3cc(Cl)cc(Cl)c23)cc1 | – | 13.2 µM (active) |
| CN(C)C(=S)SSC(=S)N(C)C | – | 4.12 µM (active) |
| C=CC1(C)OC(=O)N(c2cc(Cl)cc(Cl)c2)C1=O (configuration not stated) | inactive | – |
| COc1nc(NC(C)C)nc(NC(C)C)n1 | inactive | – |
| OC(c1ccc(Cl)cc1)(c1cncnc1)c1ccccc1Cl (configuration not stated) | inactive | – |
| CC(C)Oc1cc(-n2nc(C(C)(C)C)oc2=O)c(Cl)cc1Cl | – | 32 µM (active) |
| CC1COC(Cn2cncn2)(c2ccc(Oc3ccc(Cl)cc3)cc2Cl)O1 (configuration not stated) | – | 30.8 µM (active) |
| CCCC1COC(Cn2cncn2)(c2ccc(Cl)cc2Cl)O1 (configuration not stated) | inactive | – |
| Oc1ccccc1-c1ccccc1 | inactive | – |
| COC(=O)c1ccccc1C(=O)OC | inactive | – |
| N#Cc1cc(Br)c(O)c(Br)c1 | inactive | – |
| CCNc1nc(Cl)nc(NC(C)C)n1 | inactive | – |
| N#CC(CCc1ccc(Cl)cc1)(Cn1cncn1)c1ccccc1 (configuration not stated) | inactive | – |
| COP(=S)(OC)Oc1nc(Cl)c(Cl)cc1Cl | – | 5.76 µM (active) |
| CNC(=S)S | inactive | – |
| CCCCNC(=O)OCC#CI | – | 3.08 µM (active) and 10.7 µM (active) |
| CS/C(C)=N/OC(=O)N(C)SN(C)C(=O)O/N=C(\C)SC | inactive | – |
| CCCCNC(=O)n1c(NC(=O)OC)nc2ccccc21 | inactive | – |

Reference: PubChem BioAssay (EPA / NIEHS)
